Data on 25 compounds can be found in PubChem BioAssay (NCI).

This is part of a sample that, as a whole, favours compounds with a hit. Of some 83,000 tested, about 20% had one in any assay.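 Note: values are percent growth. 100 is the growth of untreated cells, values between 100 and 0 indicate rising inhibition; between -100 and 0 indicates cell death.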 Values without a mark were called inactive. The source made the active and inactive calls. The calls were made as follows: active = growth percent below 10; inactive = the rest.

In the assay the test system is MALME-3M melanoma. Nature of the assay: NCI-60 one-dose screen, 48 h (100 = growth as untreated, 0 = no growth, -100 = all killed). The following applies: 10 µM unless noted.
Regarding `C=C[C@H]1CCC/C=C/[C@@H]2C[C@H](O)C[C@H]2[C@H](O)/C=C/C(=O)O1`, the growth was -46.4% (active).

`C=CC(=O)N1CN(C(=O)C=C)CN(C(=O)C=C)C1`: the growth was -41.9% (active).

As to `CC(C)CCSc1nc(Nc2ccccc2)c(C#N)c(-c2ccc(F)cc2)n1`, the growth is 68.4%.

Turning to `COC(=O)c1ccc2c(c1)nc(-c1cc3ccccc3[nH]c1=O)n2-c1cc(C(C)(C)C)[nH]n1`, the growth was 96.2%.

Consider `O=C1NN(C(=O)c2ccccc2)C(c2ccc(Cl)c(Cl)c2)=C/C1=C\c1ccccc1[N+](=O)[O-]`, for which the growth was 56.5% [6.75 µM].

`O=C(CCl)Nc1ccc2c(c1)C(=O)c1ccccc1C2=O`: the growth is -62.5% (active).

Take `CCOC(=O)C1C(=O)C=C(c2cc(OC)c(OC)c(OC)c2)CC1c1sc(N(C)Cc2ccccc2)nc1Cl` (stereo not given): the growth was 104%.

Consider `N/C(=N\OC(=O)c1ccccc1)C(C(=O)NOC(=O)c1ccccc1)C1CCCCC1` (stereo not given), for which the growth was 85.3%.

Regarding `C=C(C)[C@@H]1CC[C@]2(C(=O)O)CC[C@]3(C)[C@H](CC[C@@H]4[C@@]5(C)C[C@@H](CC#Cc6ccc(C(C)=O)s6)[C@H](O)C(C)(C)[C@@H]5CC[C@]43C)[C@@H]12`, the growth is 82.6%.

For the compound `CC(C)[C@@H]1C=C2CC[C@H]3[C@](C)(CN)CCC[C@]3(C)[C@H]2CC1`, the growth was 60.2%.

For the compound `COc1ccc(-c2cc(-c3cn(-c4cccc(Cl)c4)nc3-c3ccc(OC)cc3)[nH]c(=S)n2)cc1`, the growth was 90.9%.

Consider `CCN1CCN(Cc2ccc(NC(=O)Nc3ccc(-n4ccc5c(NC(=O)c6ccccc6)nccc54)cc3)cc2C(F)(F)F)CC1`, for which the growth was -48% (active).

Turning to `Clc1ccc(C2=NN[C@H](c3cn(-c4ccccc4)nc3-c3ccccc3)C2)cc1`, the growth is 64.3%.

Take `CC(C)CC1NC(=O)C(CC(C)C)N(CO)C1=O` (stereo not given): the growth was 101%.

In the case of `c1ccc(-c2ccc(-c3ccccc3)[nH]2)cc1`, the growth is 96.4%.

Take `C=CCN(CC#N)CC=C`: the growth is 109%.

For the compound `COc1ccc2c(c1)sc1nc(-c3ccccc3)c(-c3cccc4ccccc34)n12`, the growth was 51.5%.

Consider `CC(C)c1nc2ccccc2n1CC(=O)N/N=C/c1cccc(O)c1`, for which the growth is 108%.

In the case of `CCCCCCCC/C=C\CCCCCCCC(=O)OCCCCCC`, the growth was 120%.

Regarding `CCN(CC)c1ccc(/C=N/NC(=O)c2ccc(S(C)(=O)=O)cc2)c(O)c1`, the growth is 14%.

Regarding `CC(=O)CC(c1ccc([N+](=O)[O-])cc1)c1c(O)c2ccccc2oc1=O` (stereo not given), the growth is 98.3%.

In the case of `CC1CCCN(CCCCOc2ccc(-c3ccc(C#N)cc3)cc2)C1` (stereo not given), the growth was 120%.

On to `Cn1c(-c2ccccc2)cc(=O)n1-c1ccccc1`, for which the growth is 113%.

For `O=C(NCCN1CCCC1)n1cc(-c2ccncc2)c(-c2cc(O)cc(Cl)c2)n1`, the growth is 9.44% (active).

For `C(=Nc1ccc(-c2ccc(N=Cc3ccccc3)cc2)cc1)c1ccccc1`, the growth is 94.6%.
